Screening data deposited in PubChem BioAssay by Broad Institute.
Rows were chosen to be rich in hits. Some 3% of all compounds tested hit in one or more screens of this group.
PfHsp90 yeast 2: inhibits growth of yeast expressing Plasmodium falciparum Hsp90; S. cerevisiae expressing PfHsp90, BacTiter-Glo ATP, 48 h; yeast lacking PDR1 and PDR3 efflux regulators; inhibition, % at 9.4 µM; AID 504621; 0.32% of 310,000 active;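 active = every replicate shows inhibition above about 80%, whatever the replicate mean, limit read from the data; inconclusive = mean inhibition reaches the set limit but some replicate falls short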;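 note: 0% = DMSO neutral controls and 100% = 20 µM radicicol positive controls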
Vif imaging: inhibitors of HIV Vif; inhibition, % at 7.49 µM; HEK293T cells, Vif self-association by quenched fluorescence, imaging, 24 h; 0.35% of 340,000 active; AID 602346; in the data active = inhibition above about 50%, passing the limit was not always enough; inconclusive = no clear call, values can overlap the other calls; inactive = below about 31%
esBAF inh: inhibitors of esBAF chromatin remodeling in mouse ES cells. reporter increase, % at 12.5 µM. 2% of 350,000 active. Bmi1-luciferase knock-in reporter, 24 h; 100% = twice the neutral-well signal; in the data active = activation above about 40%; inconclusive = no clear call, values can overlap the other calls;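 note: 0% = median of the plate's neutral control wells and 100% = double that signal; a rise in the Bmi1 reporter signal indicates esBAF inhibition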
N-glyco inh: N-linked glycosylation inhibition | D54 ERlucT glycosylation luciferase reporter, 24 h; percent of 100 nM tunicamycin response | 0.23% of 360,000 active | reporter increase, % at 12.5 µM;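 active = mean luciferase reporter signal, scaled so untreated is 0 and the glycosylation-blocking control 100, at or above a set limit in every replicate; inconclusive = mean reaches the limit but not every replicate does; inactive = mean below the limit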;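 note: luciferase carries N-glycosylation sites so blocking glycosylation raises the light; 0% = median of neutral control wells and 100% = median of 100 nM tunicamycin wells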
Wnt bcat act: activators of Wnt/beta-catenin signaling; Wnt/beta-catenin reporter cell assay, activator, plate reader; activation, % at 9.35 µM; 1.2% of 300,000 active; in the data active = activation above about 30%, passing the limit was not always enough; inconclusive = no clear call, values can overlap the other calls;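 note: 0% = neutral control wells and 100% = positive control wells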
MITF TRPM1 HTS: MITF TRPM1 promoter activation in melanoma cells | SK-MEL-5 TRPM1-promoter luciferase, 24 h; % of positive control, neutral wells = 0 | activation, % at 12.5 µM | 0.75% of 300,000 active | AID 588334;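 active = mean activation of at least 80% with every replicate also reaching 80%; inconclusive = mean reaches 80% but some replicate falls short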;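 note: 0% = neutral control wells and 100% = parthenolide positive control wells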
Active calls of the source: *.

For COc1ccc(-c2cc(C(=O)Nc3cc(C)on3)no2)cc1 the results were PfHsp90 yeast 2 -12, Vif imaging -5, esBAF inh 13, N-glyco inh 1, Wnt bcat act 28 and MITF TRPM1 HTS 74.
`Cc1ccccc1NC(=O)Nc1ccc2c(c1)CCC2` gave PfHsp90 yeast 2 0, Vif imaging -8, esBAF inh 72*, N-glyco inh -1, Wnt bcat act -1 and MITF TRPM1 HTS 75.
For N#C/C(=C\c1cccs1)c1nc2ccccc2[nH]1 the results were PfHsp90 yeast 2 29, Vif imaging 0, N-glyco inh -3 and MITF TRPM1 HTS 15.
For O=c1c2ccccc2oc2ccc(-c3ccc4[nH]ccc4c3)cc12 the results were PfHsp90 yeast 2 0, Vif imaging -4, esBAF inh 34, N-glyco inh -4, Wnt bcat act -3 and MITF TRPM1 HTS 113*.
COc1ccc(C(=O)C2CCN(CC(=O)Nc3cc(C)cc(C)c3)CC2)cc1 was read as PfHsp90 yeast 2 25, Vif imaging 14, esBAF inh 6, N-glyco inh -2 and Wnt bcat act 0.
Screening Cc1ccccc1C(=O)Oc1ccc(-c2csnn2)cc1 returned PfHsp90 yeast 2 40, Vif imaging -4, esBAF inh 51*, N-glyco inh -1, Wnt bcat act 2 and MITF TRPM1 HTS 66.
`CSc1nc2ccc(S(=O)(=O)NC3CCCCC3)cc2s1` gave PfHsp90 yeast 2 104*, Vif imaging -10, esBAF inh 19, N-glyco inh -5 and MITF TRPM1 HTS 3.
Screening Cc1cccc(NC(=O)/C(C#N)=C/c2ccc[nH]2)c1C returned PfHsp90 yeast 2 -2, Vif imaging 5, esBAF inh 49*, N-glyco inh 2, Wnt bcat act 7 and MITF TRPM1 HTS 13.
For CCN(CC)S(=O)(=O)c1cccc(-c2nc3n(n2)Cc2ccccc2-3)c1 the results were PfHsp90 yeast 2 -21, Vif imaging -8, esBAF inh 75*, N-glyco inh 0, Wnt bcat act -2 and MITF TRPM1 HTS -16.
Screening CN1C(=O)C(C)(C)c2cc(S(=O)(=O)N3CCN(c4ccccc4)CC3)ccc21 returned PfHsp90 yeast 2 5, Vif imaging 1, esBAF inh 3, N-glyco inh 1, Wnt bcat act 9 and MITF TRPM1 HTS -9.
`Cc1cc(NC2CCCC2)n2ncc(-c3ccccc3)c2n1` gave PfHsp90 yeast 2 -21, Vif imaging -2, esBAF inh -45, N-glyco inh -21, Wnt bcat act 0 and MITF TRPM1 HTS 18.
C/C(=N\Nc1nncc2ccccc12)c1ccc(C(C)(C)C)cc1 was read as PfHsp90 yeast 2 0, Vif imaging -1, esBAF inh 49* and N-glyco inh -3.
CCOC(=O)Cc1csc(NS(=O)(=O)c2ccc3ccccc3c2)n1 was read as PfHsp90 yeast 2 10, Vif imaging -10, esBAF inh -4, N-glyco inh 0, Wnt bcat act -2 and MITF TRPM1 HTS -7.
Screening Cn1c(C(=O)NCC2CCCO2)cc2oc3ccccc3c21 (stereo not drawn) returned PfHsp90 yeast 2 8, Vif imaging -5, esBAF inh 76*, N-glyco inh -3 and MITF TRPM1 HTS 61.
`CC(NC(N)=O)C(=O)NCC(=O)OCc1ccccc1` (stereo not drawn) gave PfHsp90 yeast 2 12, Vif imaging 5, N-glyco inh 1, Wnt bcat act 0 and MITF TRPM1 HTS 5.
Screening COc1ccc(/C=C/C(=O)Oc2ccc(/C=N\NC(=O)c3ccc(F)cc3)cc2)cc1 returned PfHsp90 yeast 2 -4, Vif imaging 2, N-glyco inh 1, Wnt bcat act 1 and MITF TRPM1 HTS 6.
Screening CCN(CC)C(=O)c1cn(-c2ccccc2)nc1-c1ccc2c(c1)OCCO2 returned PfHsp90 yeast 2 -14, Vif imaging 13, esBAF inh -1, N-glyco inh -1, Wnt bcat act 0 and MITF TRPM1 HTS 0.
`CN(C)c1ccc(C(=O)NCCCSc2ccccc2)cc1` gave PfHsp90 yeast 2 -4, Wnt bcat act 2 and MITF TRPM1 HTS 9.
Cc1ccc(O)c(N=Cc2ccc(C)s2)c1 was read as PfHsp90 yeast 2 5, Vif imaging -11, esBAF inh 59*, N-glyco inh 6 and MITF TRPM1 HTS 0.
